{"source": "PubChem BioAssay (EPA / NIEHS)", "note": "Results filed as inconclusive are left out. Calls of active or inactive are those of the source. The calls were made as follows: active = hit-call score of the fitted dose curve at least 0.9, where 1 is the maximum; inconclusive = response in the unintended direction; inactive = score below 0.9.", "data": [{"assay": "ATG_M_19_TRANS: Attagene TRANS-FACTORIAL HepG2 Assay for M19 Transcription Factor (Internal Marker) (AID 2282974)", "conditions": "HepG2 Attagene TRANS-FACTORIAL M19 internal marker reporter", "description": "ATG_TRANS is a cell-based, multiplexed-readout assay that uses HepG2, a human liver cell line, with measurements taken at 24 hours after chemical dosing in a 24-well plate.ATG_M_19_TRANS is one of 30 assay component(s) measured or calculated from the ATG_TRANS assay. It is designed to make measurements of mRNA induction, a form of inducible reporter, as detected with fluorescence intensity signals by Reverse transcription polymerase chain reaction (RT-PCR) and Capillary electrophoresis technology.Data from the assay component ATG_M_19_TRANS was analyzed into 1 assay endpoint. This assay endpoint, ATG_M_19_TRANS, was analyzed in the positive analysis fitting direction relative to DMSO as the negative control and baseline of activity. Using a type of inducible reporter, measures of mRNA for gain-of-signal activity can be used to understand the background control at the transcription factor-level as they relate to the gene . Furthermore, this assay endpoint can be referred to as a secondary readout, because this assay has produced multiple assay endpoints where this one serves a background control function. To generalize the intended target to other relatable targets, this assay endpoint is annotated to the background measurement intended target family, where the subfamily is internal marker.\nHuman liver HepG2 cells are transiently transfected with multiple reporter transcription units (MRTUs) in 6-well plates using FuGene 6 reagent (Roche; 3 ml FuGene/1 mg DNA). The MRTU constructs are regulated by a cis-regulating element (promoter). […] A major difference between the CIS and TRANS system is that in CIS activities of endogenous TFs are measured, whereas the TRANS assay evaluates changes in activities of exogenous, chimeric NR-Gal4 proteins. […] At the end of 24 hour incubation, total RNA was isolated using TriZol reagent (Invitrogen). The isolated RNA is then reverse-transcribed using oligo(dT) primer and Mo-MLV reverse transcriptase (Invitrogen) with DNAse I (Ambion) treatment for 30 min. The one-tenth of the produced cDNA was amplified by PCR using Taq DNA polymerase (Invitrogen) and two reporter sequence-specific primers. The PCR products were fluorescently labeled by primer extension with 6-arboxyfluorescein (6-FAM) 5'-labeled reporter sequence-specific primer (2 min at 95 C, 20 s at 68 C and 10 min at 72 C) and these products were digested with 5U of HpaI (New England Biolabs) for 2h at 37 C. The fragments were purified using Qiaquick PCR columns (Qiagen), analyzed on an ABI 3130xL genetic analyzer (Applied Biosystems) with peak positions identified by using a set of X-rhodamine (ROX)-labeled MapMarker1000 molecular weight standards (BioVentures). The raw capillary electrophoresis data was processed using Attagraph software (Attagene).", "values": [{"smiles": "Nc1ccn([C@@H]2O[C@H](CO)[C@@H](O)C2O)c(=O)n1", "note": "(stereo not given in full)", "outcome": "inactive"}, {"smiles": "CCCCCCCCCCCCCC[n+]1ccccc1", "outcome": "inactive"}, {"smiles": "CCC(=O)O", "outcome": "inactive"}, {"smiles": "CC1CCC(CO)CC1", "note": "(stereo not given)", "outcome": "inactive"}, {"smiles": "O=C(Nc1cccc([N+](=O)[O-])c1)c1cc2ccccc2cc1O", "outcome": "inactive"}, {"smiles": "CCC(C)c1ccccc1O", "note": "(stereo not given)", "outcome": "inactive"}, {"smiles": "Nc1cc(Cl)c(-c2cc(Cl)c(N)cc2Cl)cc1Cl", "outcome": "inactive"}, {"smiles": "O=C(O)CCC(F)(F)C(F)(F)C(F)(F)C(F)(F)C(F)(F)C(F)(F)F", "outcome": "inactive"}, {"smiles": "Cc1[nH]nc2c1N=C(c1ccccc1Cl)c1cc([N+](=O)[O-])ccc1N2", "outcome": "inactive"}, {"smiles": "Cc1cncc(C)c1", "outcome": "inactive"}, {"smiles": "NS(=O)(=O)O", "outcome": "inactive"}, {"smiles": "FC(F)(F)C(F)(F)C(F)(F)C(F)(F)I", "outcome": "inactive"}, {"smiles": "Cc1cc(C(C)(C)C)c(O)c(C(C)(C)C)c1", "outcome": "inactive"}, {"smiles": "FC(OC(F)(F)C(F)(F)C(F)(F)F)C(F)(F)F", "note": "(stereo not given)", "outcome": "inactive"}, {"smiles": "O=CC(F)(F)C(F)(F)C(F)(F)F", "outcome": "inactive"}, {"smiles": "O=C1OC2(c3ccccc31)c1cc(I)c(O)c(I)c1Oc1c2cc(I)c(O)c1I", "outcome": "inactive"}, {"smiles": "C=CCOCC(CO)(CO)CO", "outcome": "inactive"}, {"smiles": "CC(O)COc1ccccc1", "note": "(stereo not given)", "outcome": "inactive"}, {"smiles": "COC(=O)C(F)(F)C(F)(F)C(F)(F)C(F)(F)C(F)(F)F", "outcome": "inactive"}, {"smiles": "O=C(O)C(=O)O", "outcome": "inactive"}, {"smiles": "O=C(OC(=O)C(F)(F)C(F)(F)F)C(F)(F)C(F)(F)F", "outcome": "inactive"}, {"smiles": "CCc1cccc(CC)c1NC(=O)C(=O)O", "outcome": "inactive"}, {"smiles": "CN(Cc1cnc2nc(N)nc(N)c2n1)c1ccc(C(=O)N[C@@H](CCC(=O)O)C(=O)O)cc1", "outcome": "inactive"}, {"smiles": "C=CC(=O)OCCC(F)(F)C(F)(F)C(F)(F)C(F)(F)C(F)(F)C(F)(F)C(F)(F)C(F)(F)F", "outcome": "inactive"}, {"smiles": "C=CC(=C)CC/C=C(\\C)CCC=C(C)C", "outcome": "inactive"}, {"smiles": "C[C@]12CC[C@@H]3c4ccc(O)cc4CC[C@H]3[C@@H]1C[C@@H](O)[C@@H]2O", "outcome": "inactive"}, {"smiles": "O=C1c2ccccc2C(=O)c2c(O)c(O)cc(O)c21", "outcome": "inactive"}, {"smiles": "O=S(=O)(O)C(F)(F)C(F)(F)C(F)(F)C(F)(F)C(F)(F)C(F)(F)C(F)(F)C(F)(F)C(F)(F)C(F)(F)F", "outcome": "inactive"}, {"smiles": "O=C1Cc2ccccc2N1c1c(Cl)cccc1Cl", "outcome": "inactive"}, {"smiles": "CCCCCCOC(=O)c1ccc(O)cc1", "outcome": "inactive"}, {"smiles": "CCO[Si](CCC1CCC2OC2C1)(OCC)OCC", "note": "(stereo not given)", "outcome": "inactive"}, {"smiles": "O=c1cc(-c2ccccc2)oc2ccc3ccccc3c12", "outcome": "inactive"}, {"smiles": "CCc1cccc(CC)c1N(COC)C(=O)CS(=O)(=O)O", "outcome": "inactive"}, {"smiles": "CCO[Si](C)(C)OCC", "outcome": "inactive"}, {"smiles": "CC(C)(O)C(=O)c1ccccc1", "outcome": "inactive"}, {"smiles": "CCCCCCCCCCCC(=O)O", "outcome": "inactive"}, {"smiles": "O=C1OC(=O)C(F)(F)C1(F)F", "outcome": "inactive"}, {"smiles": "CC(C)(C)c1ccc(O)c(O)c1", "outcome": "inactive"}, {"smiles": "COC1=CC(=O)C[C@@H](C)[C@]12Oc1c(Cl)c(OC)cc(OC)c1C2=O", "outcome": "inactive"}, {"smiles": "C=CC(=O)OCCN(CC)CC", "outcome": "inactive"}]}]}
